High-throughput results from PubChem.
SKN-1 inh: inhibitors of C. elegans SKN-1. C. elegans VP596 Pgst-4::GFP/RFP ratio, acrylamide-induced, 24 h. inhibition, % at 21.8 µM. 360,000 tested, 0.49% active;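 active = interference check ratio from 0.5 to 1.5 plus GFP to RFP signal ratio inhibition reaching or exceeding a fixed threshold, cut at about 30% in these data, passing the limit was not always enough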
SMARCA2 act: SMARCA2 function activation, primary screen; MG213 cells, MMTV-luciferase reporter, dexamethasone, overnight; activation, % at 9.1 µM; 370,000 tested, 1% active; AID 652017; in the data active = activation above about 7.8%;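 also: 0% = vehicle wells and 100% = reference activator wells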
NadD inh: blocks S. aureus nicotinate mononucleotide adenylyltransferase. AID 602399. inhibition, % at 20 µM. purified NadD enzyme, colorimetric absorbance read-out. 360,000 tested, 0.78% active; in the data active = inhibition above about 26%
Vif imaging: blocks HIV Vif function. 340,000 tested, 0.35% active. HEK293T cells, Vif self-association by quenched fluorescence, imaging, 24 h. inhibition, % at 7.49 µM; in the data active = inhibition above about 50%, passing the limit was not always enough
esBAF inh: blocks esBAF chromatin remodeling in mouse ES cells; Bmi1-luciferase knock-in reporter, 24 h; 100% = twice the neutral-well signal; reporter increase, % at 12.5 µM; 350,000 tested, 2% active; AID 602393; in the data active = activation above about 40%;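 also: 0% = median of the plate's neutral control wells and 100% = double that signal; a rise in the Bmi1 reporter signal indicates esBAF inhibition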
NR3A LBD binder: modulates the human NR3A ligand-binding domain; Tm shift relative to glycine control, % at 25 µM; 340,000 tested, 2.5% active; NR3A LBD differential scanning fluorimetry, Tm shift; 0% = protein alone, 100% = glycine-bound protein; AID 1259313;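 active = melting temperature shift of at least 10% of the positive control shift, at one fixed dose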
* marks the source's active call; other numbers are inactive results; . = no result given. Compounds with a hit are over-represented: about 5.2% of the library has one in this group of screens.

SMILES	SKN-1 inh	SMARCA2 act	NadD inh	Vif imaging	esBAF inh	NR3A LBD binder
CCc1ccc(-c2cc(C(=O)N/N=C/c3c[nH]c4ccccc34)[nH]n2)cc1	10	-1	21	-1	-3	24*
Cc1ccc(S(=O)(=O)N2CC[C@H]3[C@@H](CO)N(C)c4ccc(C#Cc5cccnc5)cc4[C@H]32)cc1	.	.	.	.	1	.
Cc1ccc(S(=O)(=O)N[C@H]2CC[C@@H](CC(=O)NCc3ccccc3F)O[C@@H]2CO)cc1	.	.	.	.	-2	.
Cc1ccc(/C=N/NC(=O)c2nnn(-c3nonc3N)c2-c2cccs2)cc1	-3	0	0	0	8	10
CC(C)(O)c1ccc2c(c1)CCC1C(C)(C(=O)O)CCCC21C (stereo not given)	-6	1	-5	-7	8	-3
CCC(=O)N(C)C[C@H]1Oc2cc(-c3ccccc3OC)ccc2S(=O)(=O)N([C@H](C)CO)C[C@@H]1C	.	.	.	.	2	.
COc1ccccc1C1C(C(=O)NCc2ccccc2)=C(C)Nc2ncnn21 (stereo not given)	47*	0	9	6	.	-1
O=C(OCC(=O)c1ccc[nH]1)c1ccc(C(F)(F)F)cc1	7	2	1	8	-1	2
COc1ccc(CN(Cc2ccc(C(=O)O)cc2)C(=S)Nc2cccc(C)c2)cc1OC	-8	-4	2	-1	-3	12*
C[C@H]1CN([C@@H](C)CO)C(=O)c2cc(NS(=O)(=O)c3ccc(Cl)cc3)ccc2O[C@@H]1CN(C)C(=O)Nc1ccc2c(c1)OCO2	.	.	.	.	-2	.
Cn1cccc1/C=C1\SC(=S)N(NC(=O)c2cccc(Cl)c2)C1=O	38*	-4	7	8	.	13*
O=C(Nc1ccccc1)c1ccc(-c2ccc(F)cc2)s1	3	0	-5	9	.	22*
COc1cccc(-c2cccc(-c3nc(C(=O)NCCCN4CCOCC4)cc4c3[C@@H](CCO)N(S(=O)C(C)(C)C)C4)c2)c1 (stereo not given in full)	.	.	.	.	0	.
Cn1cc(/C=C(\C#N)C(=O)Nc2ccccc2O)c2ccccc21	8	.	-1	-4	64*	10
O=C(N/N=C/c1ccncc1)c1sc2ccccc2c1Cl	16	4	7	1	11	13*
Cc1ccc(OCC(=O)Nc2c(C)ccc3nsnc23)cc1	-5	-1	-2	-1	4	2
CC(=O)c1c(N2CCN(C)CC2)nc(=S)n(Cc2ccccc2)c1C	1	-1	-3	-1	.	10*
CCOc1ccc2nc(SCC(=O)c3ccccc3)sc2c1	-1	7	-7	6	47*	2
CC(C)C#Cc1cnc2c(c1)C(=O)N([C@@H](C)CO)C[C@@H](C)[C@H](CN(C)C(=O)c1ccccc1F)O2	.	.	.	.	3	.
C[C@H](NC(=O)C[C@H]1CC[C@H]2[C@@H](COC[C@H](O)CN2Cc2ccc(C(F)(F)F)cc2)O1)c1ccccc1	.	.	.	.	6	.
C[C@@H]1CN([C@@H](C)CO)C(=O)Cc2cc(NC(=O)CCCN(C)C)ccc2O[C@H]1CN(C)S(=O)(=O)c1ccccc1	.	.	.	.	4	.
CC(=O)N(C)/C=C1\Sc2ccccc2C1=O	8	1	3	1	26	14*
COC(=O)c1cccc(CN2C(=O)C(C)Sc3ccc(C(C)=O)cc32)c1 (stereo not given)	-17	1	-3	-8	46*	.
COc1ccc(C2=[N+]([O-])C(C)(C)C(c3ccccc3)=N2)cc1	0	5	3	0	-2	1
C[C@H](NC(=O)[C@H]1[C@H](CO)[C@H]2Cn3c(cccc3=O)[C@@H]1N2C(=O)C1CCCC1)c1ccccc1	.	.	.	.	4	.
SMILES	SKN-1 inh	SMARCA2 act	NadD inh	Vif imaging	esBAF inh	NR3A LBD binder
CC(=O)N[C@@H]1C=C[C@H](CC(=O)NCc2ccc(Cl)cc2)O[C@H]1CO	.	.	.	.	2	.
COc1ccc(C(=O)n2nc(C)cc2Nc2ccccc2)cc1	15	4	-5	2	55*	0
Cc1cnc(C(=O)Nc2ccc(F)c(F)c2)cn1	24	1	8	-1	62*	-3
COc1cccc(NC(=O)c2ccc3c(c2)CCN3S(C)(=O)=O)c1	16	-1	-11	-2	56*	0
COc1ccc(Br)cc1CN(C)CC(O)COc1ccc(Br)cc1 (stereo not given)	35*	-2	-15	-5	-3	0
COc1ccc(-c2nc(-c3ccc(NC(=O)c4ccncc4)cc3)no2)cc1OC	22	.	-9	-12	7	12*
O=C(Nc1cccc(Cl)c1)c1ccncc1	2	-3	0	7	3	2
